Test [1] is described as follows: reduced mouse 2C T cell binding to pMHC/ICAM-1 vesicles – MLPCN validation set, flow cytometry, LFA-1/ICAM-1 modulator project, pilot screen (AID 2523;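 active = response below a set limit, under 55% cells CD8-positive and vesicle-bound, and CD8 cells' 90th-percentile brightness under 279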;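 for vesicle binding response: mean PE anti-B7-1 fluorescence of CD8+ cells relative to row control; 100% = QL9-loaded vesicles with DMSO vehicle in the same plate row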). Conditions: 2C mouse CD8+ T cells, at 7 µM, stronger effect = lower value; double positive events: measured here: CD8+/vesicle+ event percentage. (In flow cytometry, cells or beads pass a laser one at a time.)
Test [2] has as its target Integrin beta-1 (Homo sapiens) + Integrin alpha-4 (Homo sapiens) (UniProt P13612+P05556). The test is described as follows: alpha4beta1 integrin LIBS antibody binding reduction – U937 cells, HUTS-21 mAb, flow cytometry, validation set, VLA-4 allosteric modulator project, pilot screen (AID 2674;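 active = inhibition above 50%, about 3 SD of the validation set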;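 note: antibody binding induced by the VLA-4 ligand LDV present at three times its Kd; 0% = LDV ligand with antibody and no compound and 100% = antibody without LDV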). Conditions: HUTS-21 LIBS mAb binding, at 6.7 µM, stronger effect = higher value, binding induced by LDV ligand.

A short description of test [3]: calorie-restriction mimetic ROS inhibitors, yeast – validation compound set, pilot screen (AID 2706;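 active = superoxide response below 65% of plate, a cut near 3 SD across the whole screen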;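 note: yeast exposed to compound for one week at 30 degrees C before staining; 100% = mean of all compound wells on the same plate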). Conditions: S. cerevisiae aging, superoxide DHE fluorescence; at 10 µM, stronger effect = lower value.
The target in test [4] is Beta-adrenergic receptor kinase 1 (Homo sapiens) (UniProt P25098). Kind of test: GRK2 binders displacing RNA aptamer, biochemical, validation, human GRK2, bead flow cytometry (AID 488806;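 active = aptamer binding inhibition above 30%, about 3 SD of noise from non-fluorescent compounds; inactive = inhibition at or below 30%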). The following applies: bead-bound GRK2, FAM-aptamer displacement, at 10 µM, stronger effect = higher value.
Sequence of Beta-adrenergic receptor kinase 1 (Homo sapiens) (P25098 whole entry, looked up): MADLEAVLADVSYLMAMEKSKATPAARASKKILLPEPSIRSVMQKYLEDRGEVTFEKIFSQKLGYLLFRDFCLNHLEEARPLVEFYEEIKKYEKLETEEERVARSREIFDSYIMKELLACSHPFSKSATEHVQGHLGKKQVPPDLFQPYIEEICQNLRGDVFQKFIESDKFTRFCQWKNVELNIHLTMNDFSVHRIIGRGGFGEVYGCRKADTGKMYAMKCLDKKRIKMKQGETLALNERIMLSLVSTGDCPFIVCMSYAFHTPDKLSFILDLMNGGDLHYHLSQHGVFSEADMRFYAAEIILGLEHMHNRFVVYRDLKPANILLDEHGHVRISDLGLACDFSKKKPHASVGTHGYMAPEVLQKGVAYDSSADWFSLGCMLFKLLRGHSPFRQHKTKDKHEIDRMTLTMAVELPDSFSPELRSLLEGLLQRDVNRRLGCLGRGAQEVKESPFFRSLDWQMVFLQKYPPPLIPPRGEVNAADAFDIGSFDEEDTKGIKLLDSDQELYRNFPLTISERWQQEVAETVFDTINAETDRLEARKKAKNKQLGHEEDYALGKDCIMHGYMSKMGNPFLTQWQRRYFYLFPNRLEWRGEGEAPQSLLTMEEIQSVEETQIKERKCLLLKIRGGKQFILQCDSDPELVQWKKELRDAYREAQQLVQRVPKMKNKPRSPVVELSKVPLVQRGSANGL
Test [5] has as its target Beta-2 adrenergic receptor (Homo sapiens) (UniProt P07550). The test is described as follows: agonist-induced loss of surface beta2AR – cell-based, FAP fluorogen, flow cytometry, validation set, pilot screen (AID 504459;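 active = percent response above 42, roughly 3 SD of non-fluorescent test compounds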;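 note: agonist-driven loss of surface beta2AR via internalization measured by FAP dye flow cytometry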). Conditions: Am2.2-beta2AR cells, at 10 µM, stronger effect = higher value.
For test [6], the target named is AP-2 complex subunit beta (Homo sapiens) (UniProt P63010). The test is described as follows: beta-arrestin/AP2 interaction blockers – biochemical, validation set, GST-AP2 beads, flow cytometry, pilot screen (AID 504541;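 active = inhibition above 54%, about 3 SD of non-fluorescent compounds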;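 note: AP2 carries R879A mutation and is captured from E. coli lysate; bead-bound FITC arrestin peptide fluorescence measuring arrestin peptide binding to AP2; 0% = DMSO wells and 100% = excess unlabeled arrestin peptide control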). The following applies: FITC arrestin peptide, at 10 µM, stronger effect = higher value, AP2 beta2 appendage fragment, R879A mutant.
Sequence of AP-2 complex subunit beta (Homo sapiens) (P63010 whole entry, looked up, the tested form may be a part, one chain of several): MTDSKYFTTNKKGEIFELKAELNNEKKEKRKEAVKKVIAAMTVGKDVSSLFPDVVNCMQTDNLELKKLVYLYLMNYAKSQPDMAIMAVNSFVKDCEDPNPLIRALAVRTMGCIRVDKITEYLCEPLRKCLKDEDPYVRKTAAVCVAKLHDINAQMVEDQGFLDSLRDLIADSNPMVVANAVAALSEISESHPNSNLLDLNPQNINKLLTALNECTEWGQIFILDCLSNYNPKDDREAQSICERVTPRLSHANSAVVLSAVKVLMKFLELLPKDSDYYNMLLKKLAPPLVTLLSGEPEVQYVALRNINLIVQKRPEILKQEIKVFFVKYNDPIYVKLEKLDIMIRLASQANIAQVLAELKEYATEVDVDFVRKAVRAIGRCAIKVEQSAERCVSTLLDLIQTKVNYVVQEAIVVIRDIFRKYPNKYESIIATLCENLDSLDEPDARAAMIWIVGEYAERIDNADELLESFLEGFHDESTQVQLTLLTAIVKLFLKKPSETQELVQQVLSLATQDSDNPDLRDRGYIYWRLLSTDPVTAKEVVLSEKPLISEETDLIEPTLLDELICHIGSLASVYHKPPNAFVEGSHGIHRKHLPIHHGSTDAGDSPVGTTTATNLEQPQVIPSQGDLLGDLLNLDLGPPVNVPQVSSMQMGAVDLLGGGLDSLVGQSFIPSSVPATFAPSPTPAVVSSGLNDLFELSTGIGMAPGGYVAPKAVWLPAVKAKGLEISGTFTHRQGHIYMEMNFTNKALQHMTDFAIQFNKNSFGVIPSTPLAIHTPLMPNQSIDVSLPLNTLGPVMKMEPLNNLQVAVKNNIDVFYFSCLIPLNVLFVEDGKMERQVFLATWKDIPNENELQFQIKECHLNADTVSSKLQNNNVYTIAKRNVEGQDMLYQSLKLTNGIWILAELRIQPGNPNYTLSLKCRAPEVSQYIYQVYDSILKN
The nature of test [7]: cytosolic pH regulators acting via V-ATPase – S. cerevisiae, pHLuorin, HTS validation (AID 504600; in the data active = response above about 15%;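 note: plate controls were DMSO for no effect and reference compound for full effect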). Conditions: V-ATPase proton transport, at 10 µM, stronger effect = higher value.
In test [8] the test system is anti-desmoglein-3 scFv antibody binding to human DSG3. Kind of test: blockers of pathogenic pemphigus antibody–desmoglein-3 binding – biochemical, validation compound set, bead-based, flow cytometry, pilot screen (AID 588368;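 active = binding below the plate cutoff, the plate median minus 3 SD, with a reading above zero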;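 note: signal is the median channel fluorescence of bead-bound GFP antibody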). The following applies: Protein G beads, DSG3-Fc, scFv-GFP binding, at 10 µM, stronger effect = lower value.
Test [9] in a line: Nile Red efflux blockade in pump-expressing yeast – validation compound set, multiplex, phenotypic, pilot screen (AID 588506;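 active = efflux inhibition above 0.42, the validation set average plus 4 SD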;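 note: Nile Red retained in cells so higher fluorescence means more efflux inhibition; 0 = negative control wells and 1 = enniatin B 25 µM full block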). The following applies: S. cerevisiae pump-expressing triplex, Nile Red efflux flow cytometry; at 10 µM; stronger effect = higher value; the pumps come from Candida albicans.
The target in test [10] is ATP-binding cassette sub-family B member 6 (Homo sapiens) (UniProt Q9NP58). The test is described as follows: blockers of ABCB6-driven porphyrin uptake – K562-ABCB6 cells, flow cytometry, validation set, pilot screen (AID 588550).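 Note: 0% = DMSO wells and 100% = benzethonium chloride 70 µM positive control.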 The following applies: K562-ABCB6 porphyrin accumulation, 1 h, at 10 µM, stronger effect = higher value.
Sequence of ATP-binding cassette sub-family B member 6 (Homo sapiens) (Q9NP58 whole entry, looked up): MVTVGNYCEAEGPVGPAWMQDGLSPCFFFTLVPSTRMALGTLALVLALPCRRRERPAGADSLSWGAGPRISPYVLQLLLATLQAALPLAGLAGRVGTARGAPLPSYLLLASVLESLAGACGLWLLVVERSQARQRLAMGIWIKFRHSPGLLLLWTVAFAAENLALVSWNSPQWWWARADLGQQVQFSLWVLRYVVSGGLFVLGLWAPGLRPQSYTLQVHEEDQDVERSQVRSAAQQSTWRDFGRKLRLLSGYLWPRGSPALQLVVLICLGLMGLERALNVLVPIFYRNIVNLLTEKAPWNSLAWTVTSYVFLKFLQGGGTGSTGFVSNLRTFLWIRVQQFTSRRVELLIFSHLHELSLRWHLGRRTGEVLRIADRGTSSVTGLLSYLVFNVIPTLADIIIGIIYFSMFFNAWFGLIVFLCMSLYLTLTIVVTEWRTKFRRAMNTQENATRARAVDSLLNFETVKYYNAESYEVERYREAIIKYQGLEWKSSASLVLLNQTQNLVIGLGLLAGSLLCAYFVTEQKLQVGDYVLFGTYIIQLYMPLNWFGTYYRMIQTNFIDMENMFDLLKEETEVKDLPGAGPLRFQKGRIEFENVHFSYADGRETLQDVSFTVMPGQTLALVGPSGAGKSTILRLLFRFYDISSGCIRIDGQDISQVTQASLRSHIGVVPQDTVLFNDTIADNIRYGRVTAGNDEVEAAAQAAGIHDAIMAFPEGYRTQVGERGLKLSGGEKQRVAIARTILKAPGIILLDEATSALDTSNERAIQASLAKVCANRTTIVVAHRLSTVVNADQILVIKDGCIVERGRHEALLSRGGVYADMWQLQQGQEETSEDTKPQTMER
Test [11] can be described thus: AML differentiation inducers, ER-HoxA9 marrow cells – cell-based, GFP/MAC1 double positive, flow cytometry, validation set, primary screen (AID 588685;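 active = differentiation response of at least 50%, scaled between solvent and reference control, from cells with both markers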;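 note: compound exposure lasts four days before antibody staining and flow analysis; 0% = DMSO wells and 100% = 5 µM fulvestrant positive control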). Conditions: stronger effect = higher value, normalized: vehicle 0, fulvestrant 100.
Test [12] in a line: hit retest on RPL19A-GFP reporter strain – cell-based, S. cerevisiae, flow cytometry, cherry picks, mother/daughter gates, confirmation (AID 2270;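 active = GFP response below 50% of the DMSO control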). Conditions: 3 h, at 10 µM, stronger effect = lower value, 100 = same GFP as DMSO wells.
A short description of test [13]: yeast TOR pathway reporter LAP4-GFP change – cell-based, cherry picks, flow cytometry, mother/daughter gates, confirmation (AID 2271;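 active = GFP response above 150% of the DMSO control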;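 note: ratio of sample to DMSO plate mean so 100% equals DMSO level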). Conditions: S. cerevisiae LAP4-GFP strain, 3 h, at 10 µM, stronger effect = higher value, 100 means same as DMSO control.
A short description of test [14]: TOR pathway reporter MEP2-GFP, retest of hits – S. cerevisiae, flow cytometry GFP, cherry picks, confirmation (AID 2272;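 active = GFP response above 150% of the DMSO control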;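 note: ratio of well signal to plate DMSO mean so 100% equals DMSO level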). The following applies: S. cerevisiae MEP2-GFP strain, 3 h, at 10 µM, stronger effect = higher value.
Test [15] can be described thus: yeast AGP1-GFP fluorescence change, single-dose – cell-based, flow cytometry, S. cerevisiae, cherry picks, confirmation (AID 2273;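 active = GFP response above 150% of the DMSO level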;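 note: median GFP channel fluorescence over the whole cell population gate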). The following applies: S. cerevisiae AGP1-GFP strain, 3 h, at 10 µM.
Test [16] can be described thus: TOR pathway CIT2 reporter hit retest – S. cerevisiae, GFP fusion, cherry picks, mother/daughter gates, confirmation (AID 2274;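 active = GFP response above 150% of the DMSO level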). Conditions: S. cerevisiae CIT2-GFP strain, flow cytometry, 3 h; at 10 µM; stronger effect = higher value.

Consider 12 compounds from PubChem BioAssay.

The source made the active and inactive calls.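 Rule for the calls, unless noted: active = inhibition above the screen-wide mean plus 3 SD, about 51%; inactive = the rest.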

For orientation: inhibition means the change of the read-out against control, counted positive when it falls.

Sequence of Integrin beta-1 (Homo sapiens) + Integrin alpha-4 (Homo sapiens) (P05556 whole entry, looked up): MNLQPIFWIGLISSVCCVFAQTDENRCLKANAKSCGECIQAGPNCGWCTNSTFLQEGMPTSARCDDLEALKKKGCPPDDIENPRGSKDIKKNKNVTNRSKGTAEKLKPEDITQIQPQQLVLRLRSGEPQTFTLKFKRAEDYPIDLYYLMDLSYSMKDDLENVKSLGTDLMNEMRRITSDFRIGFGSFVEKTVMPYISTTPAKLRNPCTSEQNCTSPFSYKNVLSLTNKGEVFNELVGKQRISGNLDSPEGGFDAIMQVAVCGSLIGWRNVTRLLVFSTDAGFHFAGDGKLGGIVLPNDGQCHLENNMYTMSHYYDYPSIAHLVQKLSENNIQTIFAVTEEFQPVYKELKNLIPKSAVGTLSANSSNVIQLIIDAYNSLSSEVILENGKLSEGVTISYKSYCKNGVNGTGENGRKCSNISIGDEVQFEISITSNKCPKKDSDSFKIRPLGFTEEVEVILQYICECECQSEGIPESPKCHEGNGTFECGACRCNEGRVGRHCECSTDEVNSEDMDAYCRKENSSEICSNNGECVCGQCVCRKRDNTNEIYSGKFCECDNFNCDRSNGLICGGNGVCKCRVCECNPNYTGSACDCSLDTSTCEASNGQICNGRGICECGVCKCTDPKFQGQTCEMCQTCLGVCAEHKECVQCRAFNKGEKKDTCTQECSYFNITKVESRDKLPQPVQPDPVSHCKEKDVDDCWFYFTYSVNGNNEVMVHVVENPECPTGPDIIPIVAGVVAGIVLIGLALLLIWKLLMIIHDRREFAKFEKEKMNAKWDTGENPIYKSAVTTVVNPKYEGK
Sequence of Integrin beta-1 (Homo sapiens) + Integrin alpha-4 (Homo sapiens) (P13612 whole entry, looked up): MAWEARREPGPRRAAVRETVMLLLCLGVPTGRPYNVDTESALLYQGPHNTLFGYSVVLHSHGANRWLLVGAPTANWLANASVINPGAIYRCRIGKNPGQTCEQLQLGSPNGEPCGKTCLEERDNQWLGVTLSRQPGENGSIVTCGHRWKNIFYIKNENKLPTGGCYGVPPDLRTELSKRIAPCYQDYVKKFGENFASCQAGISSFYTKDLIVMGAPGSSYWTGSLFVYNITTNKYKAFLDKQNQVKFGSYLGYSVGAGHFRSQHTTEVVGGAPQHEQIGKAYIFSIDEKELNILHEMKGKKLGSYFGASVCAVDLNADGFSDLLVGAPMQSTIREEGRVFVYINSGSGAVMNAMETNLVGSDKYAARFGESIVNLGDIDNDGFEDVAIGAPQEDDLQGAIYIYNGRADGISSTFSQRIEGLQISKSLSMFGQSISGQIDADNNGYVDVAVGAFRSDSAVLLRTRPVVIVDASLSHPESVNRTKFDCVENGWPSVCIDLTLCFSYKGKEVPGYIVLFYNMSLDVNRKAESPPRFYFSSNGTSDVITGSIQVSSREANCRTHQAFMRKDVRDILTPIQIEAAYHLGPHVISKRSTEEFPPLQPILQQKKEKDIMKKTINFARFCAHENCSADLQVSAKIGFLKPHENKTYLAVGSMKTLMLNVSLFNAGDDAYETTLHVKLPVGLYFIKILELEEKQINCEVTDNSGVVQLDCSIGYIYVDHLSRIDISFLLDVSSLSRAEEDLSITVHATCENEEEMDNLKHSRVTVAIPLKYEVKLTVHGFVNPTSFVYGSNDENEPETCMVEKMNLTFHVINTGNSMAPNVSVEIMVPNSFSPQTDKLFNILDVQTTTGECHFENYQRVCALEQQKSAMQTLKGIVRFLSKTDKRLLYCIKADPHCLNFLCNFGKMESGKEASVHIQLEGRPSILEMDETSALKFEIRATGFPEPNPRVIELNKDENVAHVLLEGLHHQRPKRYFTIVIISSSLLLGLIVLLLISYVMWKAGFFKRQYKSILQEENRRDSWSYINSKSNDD
Sequence of Beta-2 adrenergic receptor (Homo sapiens) (P07550 whole entry, looked up): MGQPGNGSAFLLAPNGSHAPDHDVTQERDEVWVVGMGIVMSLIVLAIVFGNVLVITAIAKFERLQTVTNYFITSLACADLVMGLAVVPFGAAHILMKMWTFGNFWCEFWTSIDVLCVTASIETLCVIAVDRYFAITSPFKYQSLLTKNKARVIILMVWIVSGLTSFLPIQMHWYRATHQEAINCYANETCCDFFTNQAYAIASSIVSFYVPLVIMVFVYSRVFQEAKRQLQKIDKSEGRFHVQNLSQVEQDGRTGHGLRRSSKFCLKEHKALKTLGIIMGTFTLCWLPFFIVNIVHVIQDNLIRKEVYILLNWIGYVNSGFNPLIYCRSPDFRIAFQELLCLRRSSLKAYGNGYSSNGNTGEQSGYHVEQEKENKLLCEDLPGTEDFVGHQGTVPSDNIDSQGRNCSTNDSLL

For `O=P(c1ccccc1)(c1ccccc1)c1nc(-c2ccc(Cl)cc2)oc1N1CCOCC1`, the double positive events in [1] was found to be 57.7%. In test [1], the vesicle binding response is 148% (inactive). For the same compound, the inhibition is 4.27% (inactive) in [2], 7.65% (inactive) in test [6] and -3% (inactive) in [10]. Besides, the superoxide response (% of plate) in [3] is 135% (inactive). Further, the aptamer binding inhibition in test [4] is 2% (inactive). Moreover, the response in test [5] is -13.6% (inactive); in test [7] it was 3.02% (inactive). Further, the binding (% of control) in test [8] was 105% (inactive). Further, the efflux inhibition (fraction of control) in test [9] is 0.435 (active). For the same compound, in [11], the differentiation response was -3.11% (inactive).
With `O=C(/C=C/c1ccccc1)/C=C/c1ccccc1`, the double positive events in test [1] was 69.3%. Also, the vesicle binding response in test [1] was 434% (inactive). The values for the inhibition in [2], in test [6] and in test [10] were 21.4% (inactive), -3.48% (inactive) and 2% (inactive), respectively. Also, the superoxide response (% of plate) in [3] was 105% (inactive). The aptamer binding inhibition in test [4] was 2% (inactive). The response in [5] is 48.5% (active); in test [7], 0.62% (inactive). In addition, in test [8], the binding (% of control) is 96.6% (inactive). The efflux inhibition (fraction of control) in test [9] was -0.17 (inactive). In addition, the differentiation response in test [11] is -16.8% (inactive).
Regarding `C=CCc1ccc(OCC(O)COc2ccc(CC=C)cc2OC)c(OC)c1`, in test [1], the double positive events was 58.6%. Besides, in test [1], the vesicle binding response was 140% (inactive). For the same compound, the results for the inhibition in test [2], in test [6] and in test [10] were 7.76% (inactive), 3.97% (inactive) and 4% (inactive), respectively. Besides, the superoxide response (% of plate) in test [3] is 104% (inactive). Also, in test [4], the aptamer binding inhibition was -1% (inactive). The response in [5] was 7.14% (inactive); in test [7], 2.47% (inactive). The binding (% of control) in test [8] was 104% (inactive). Moreover, in test [9], the efflux inhibition (fraction of control) was 0.4 (inactive). For the same compound, the differentiation response in [11] is 50.4% (active).
Consider `COc1cc(NC(=O)N[C@@H](Cc2ccccc2)C(=O)O)cc(OC)c1`, for which the double positive events in test [1] came out at 62.8%. Moreover, the vesicle binding response in test [1] was 221% (inactive). The inhibition in test [2] is 9.1% (inactive); in test [6], -3.53% (inactive); in [10] it was 2% (inactive). Also, the superoxide response (% of plate) in [3] is 106% (inactive). Further, in [4], the aptamer binding inhibition is 3% (inactive). The response in test [5] was -10.8% (inactive); in [7] it was 22.2% (active). Also, the binding (% of control) in [8] was 105% (inactive). Further, the efflux inhibition (fraction of control) in test [9] is -0.09 (inactive). In addition, in test [11], the differentiation response was 0.92% (inactive).
In [1], `COc1ccc2c(c1OC)C(=O)NC(C)=C(C(=O)OC(C)(C)C)C2O` (stereo not given) yielded a double positive events of 62.8%. Further, in test [1], the vesicle binding response is 192% (inactive). Also, the results for the inhibition in test [2], in [6] and in test [10] were 5.03% (inactive), -5.16% (inactive) and 7% (inactive), respectively. Also, in test [3], the superoxide response (% of plate) was 97.2% (inactive). Also, the aptamer binding inhibition in test [4] was 4% (inactive). Further, the results for the response in test [5] and in test [7] were 7.52% (inactive) and 1.16% (inactive), respectively. Moreover, the binding (% of control) in test [8] is 103% (inactive). Also, the efflux inhibition (fraction of control) in test [9] was 0.01 (inactive). For the same compound, in test [11], the differentiation response was 56.8% (active).
Compound `COc1ccc(/C=N\NC(=O)CCc2c(C)n[nH]c2C)c(OC)c1OC` came in with a double positive events in test [1] of 60.3%. In test [1], the vesicle binding response was 151% (inactive). Further, the results for the inhibition in test [2], in [6] and in test [10] were -3.16% (inactive), 7.15% (inactive) and 4% (inactive), respectively. Also, the superoxide response (% of plate) in test [3] was 111% (inactive). Besides, in test [4], the aptamer binding inhibition was 2% (inactive). Moreover, the response in [5] was 3.8% (inactive); in [7], -0.97% (inactive). In addition, in test [8], the binding (% of control) is 102% (inactive). Moreover, the efflux inhibition (fraction of control) in [9] was -0.21 (inactive). Moreover, the differentiation response in [11] is 4% (inactive).
Take `COc1ccc(CCN=C(N)C(C)c2ccccc2)cc1OC` (stereo not given): the double positive events in test [1] came to 62.6%. For the same compound, the vesicle binding response in test [1] is 238% (inactive). The inhibition is 5.69% (inactive) in test [2], -6.07% (inactive) in test [6] and 5% (inactive) in test [10]. Besides, the superoxide response (% of plate) in test [3] is 93.8% (inactive). Moreover, the aptamer binding inhibition in test [4] is 4% (inactive). Also, the response in test [5] was -11.2% (inactive); in test [7], -1.3% (inactive). The binding (% of control) in [8] is 97.3% (inactive). Moreover, the efflux inhibition (fraction of control) in test [9] is -0.04 (inactive). Besides, the differentiation response in test [11] is 7.82% (inactive).
On to `CN1[C@@H](CC(=O)c2ccccc2)CCC[C@H]1C[C@H](O)c1ccccc1`, for which, in [1], the double positive events came to 61.3%. In test [1], the vesicle binding response is 176% (inactive). The values for the inhibition in [2], in test [6] and in test [10] were 6.4% (inactive), -9.53% (inactive) and 3% (inactive), respectively. For the same compound, in [3], the superoxide response (% of plate) is 93.3% (inactive). The aptamer binding inhibition in test [4] is 4% (inactive). In addition, the response was 12.9% (inactive) in [5] and 3.14% (inactive) in test [7]. For the same compound, the binding (% of control) in test [8] is 103% (inactive). Besides, the efflux inhibition (fraction of control) in [9] was -0.06 (inactive). Besides, in test [11], the differentiation response was -0.8% (inactive).
Consider `N/C(=N\OC(=O)c1ccc(Cl)cc1Cl)c1ccccc1`, for which the GFP response vs DMSO in test [12] is 98.4% (inactive); in test [14], 106% (inactive). For the same compound, the GFP response relative to DMSO in test [13] was 155% (active). The GFP response, % of DMSO was 80.1% (inactive) in test [15] and 151% (active) in test [16].
The corresponding values for `Cc1ccc2c(c1)C1CN(C)CCC1N2C(=O)c1ccc(Cl)c(S(=O)(=O)N2CCOCC2)c1` (stereo not given) are 102% (inactive), 102% (inactive), 107% (inactive), 102% (inactive) and 112% (inactive).
On to `CC(=O)OCC(=O)[C@@]1(OC(C)=O)[C@@H](C)C[C@H]2[C@@H]3C[C@H](F)C4=CC(=O)C=C[C@]4(C)[C@@]3(F)[C@@H](O)C[C@@]21C`, for which the double positive events in test [1] came to 61.9%. In addition, the vesicle binding response in test [1] is 157% (inactive). Besides, the figures for the inhibition in test [2], in [6] and in [10] were -11.8% (inactive), 1.66% (inactive) and -2% (inactive), respectively. In addition, the superoxide response (% of plate) in test [3] is 97.6% (inactive). Further, in test [4], the aptamer binding inhibition was -1% (inactive). In addition, the response in test [5] is 5.99% (inactive); in test [7], -2.14% (inactive). Besides, in test [8], the binding (% of control) was 103% (inactive). In addition, the efflux inhibition (fraction of control) in [9] was -0.015 (inactive). Moreover, in test [11], the differentiation response is 4.2% (inactive).
In turn, `COC(=O)c1cc(C(=O)NCCC(C)C)cc([N+](=O)[O-])c1` returned a double positive events in test [1] of 57.8%. For the same compound, the vesicle binding response in test [1] was 229% (inactive). Also, the inhibition is 2.3% (inactive) in test [2], -12% (inactive) in test [6] and 3% (inactive) in test [10]. In test [3], the superoxide response (% of plate) is 112% (inactive). Also, in [4], the aptamer binding inhibition was 4% (inactive). Also, the response was 7.63% (inactive) in test [5] and 2.1% (inactive) in [7]. Besides, in [8], the binding (% of control) was 94.5% (inactive). Also, in test [9], the efflux inhibition (fraction of control) was -0.13 (inactive). Further, the differentiation response in test [11] is -15.2% (inactive).
